# Assay results reported in the supplement of paper PMC8728848.
# Many of the other results were omitted from the sample, so the strongest signals are more common in it than they were.
# B1: AT3G44510(29) (Arabidopsis thaliana), F4J341 (protein)
# chain: MEEHLQGRIKLHDGRYLAYKERGVPKDDAKFTIVLVHGFGSSKDMNFNVSQELVNEIGIYFVLYDRAGYGESDPNPKRSLKSEAYDVQELADGLEIGSRFYLIGISMGSYTVWSCLKHIPQRLAGVAMVAPVVNFRWPSIPKSLMPKDYRREVAKWSVWIANYFPGLLQWLVTQNMFSTTSMLEKNPVYFNDQDIEVLKHIKGFPMLTKEKLRERGVFGTLRSDFLVAFGDWDFDPADLPDPSLSGPEKGSSSVHIWQGYEDKVMPFQLQRCLCRKLPWIRYHEVPKGGHLIVHYDGICDAILKSLLLGEDLPMYKPKAVITEPA
# Experiments:
# Experiment in all cases: glycan array binding signal (z-score within array); higher = stronger binding
# Conditions in all cases: glycan notation: IUPAC condensed, linker removed
# Fuc(a1-2)Gal(b1-3)GlcNAc = target: Fuc(a1-2)Gal(b1-3)GlcNAc
# Method in brief: (§1)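 Glycan array binding is given as a within-array Z-score, which can be read as non-binding when negative. The arrays, 3228 of them, came from the Consortium for Functional Glycomics database and were retained only where the protein sequence was available. Z-scores were averaged across arrays of the same protein sequence at different concentrations or buffers and across linkers.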
# [1] = target: Fuc(a1-2)Gal(b1-3)[Fuc(a1-4)]GlcNAc(b1-3)[Gal(b1-4)GlcNAc(b1-6)]Gal(b1-4)Glc
# Method in brief: as §1
# [2] = target: Fuc(a1-2)Gal(b1-4)GlcNAc(b1-6)GalNAc
# Method in brief: as §1
# [3] = target: Fuc(a1-2)Gal(b1-4)[Fuc(a1-3)]GlcNAc
# Method in brief: as §1
# [4] = target: Fuc(a1-2)Gal(b1-4)[Fuc(a1-3)]GlcNAc(b1-2)Man(a1-3)[Fuc(a1-2)Gal(b1-4)[Fuc(a1-3)]GlcNAc(b1-2)Man(a1-6)]Man(b1-4)GlcNAc(b1-4)[Fuc(a1-6)]GlcNAc
# Method in brief: as §1
# [5] = target: Fuc(a1-2)Gal(b1-4)[Fuc(a1-3)]GlcNAc(b1-3)Gal(b1-4)[Fuc(a1-3)]GlcNAc
# Method in brief: as §1
# [6] = target: Fuc(a1-2)Gal3S(b1-4)GlcNAc
# Method in brief: as §1
# Fuc(a1-2)[Gal(a1-3)]Gal = target: Fuc(a1-2)[Gal(a1-3)]Gal
# Method in brief: as §1
# [7] = target: Fuc(a1-2)[Gal(a1-3)]Gal(b1-4)GlcNAc(b1-2)Man(a1-3)[Fuc(a1-2)[Gal(a1-3)]Gal(b1-4)GlcNAc(b1-2)Man(a1-6)]Man(b1-4)GlcNAc(b1-4)[Fuc(a1-6)]GlcNAc
# Method in brief: as §1
# [8] = target: Fuc(a1-2)[GalNAc(a1-3)]Gal(b1-3)GalNAc(b1-3)Gal(a1-4)Gal(b1-4)Glc
# Method in brief: as §1
# [9] = target: Fuc(a1-2)[GalNAc(a1-3)]Gal(b1-3)GlcNAc(b1-2)Man(a1-3)[Fuc(a1-2)[GalNAc(a1-3)]Gal(b1-3)GlcNAc(b1-2)Man(a1-6)]Man(b1-4)GlcNAc(b1-4)[Fuc(a1-6)]GlcNAc
# Method in brief: as §1
# [10] = target: Fuc(a1-2)[GalNAc(a1-3)]Gal(b1-4)[Fuc(a1-3)]GlcNAc
# Method in brief: as §1
# [11] = target: Fuc(a1-2)[GalNAc(a1-3)]Gal(b1-4)[Fuc(a1-3)]GlcNAc(b1-3)GalNAc
# Method in brief: as §1
# [12] = target: Fuc(a1-3)[GalNAc(b1-4)]GlcNAc6S
# Method in brief: as §1
# Gal(a1-3)Gal(b1-4)Glc = target: Gal(a1-3)Gal(b1-4)Glc
# Method in brief: as §1
# Gal(a1-3)GalNAc = target: Gal(a1-3)GalNAc
# Method in brief: as §1
# [13] = target: Gal(a1-3)[Gal(a1-4)]Gal(b1-4)GlcNAc
# Method in brief: as §1
# Gal(a1-4)Gal(b1-4)Glc = target: Gal(a1-4)Gal(b1-4)Glc
# Method in brief: as §1
# [14] = target: Gal(a1-4)Gal(b1-4)GlcNAc(b1-3)Gal(b1-4)Glc
# Method in brief: as §1
# Gal(b1-3)GlcNAc = target: Gal(b1-3)GlcNAc
# Method in brief: as §1
# [15] = target: Gal(b1-3)[Fuc(a1-4)]GlcNAc(b1-3)Gal(b1-3)[Fuc(a1-4)]GlcNAc
# Method in brief: as §1
# [16] = target: Gal(b1-4)GlcNAc(a1-6)Gal(b1-4)GlcNAc
# Method in brief: as §1
# [17] = target: Gal(b1-4)GlcNAc(b1-2)Man(a1-3)[Gal(b1-4)GlcNAc(b1-2)Man(a1-6)]Man(b1-4)GlcNAc(b1-4)GlcNAc
# Method in brief: as §1
# [18] = target: Gal(b1-4)GlcNAc(b1-2)[Gal(b1-4)GlcNAc(b1-6)]Man(a1-6)[GlcNAc(b1-4)][Gal(b1-4)GlcNAc(b1-2)[Gal(b1-4)GlcNAc(b1-4)]Man(a1-3)]Man(b1-4)GlcNAc(b1-4)[Fuc(a1-6)]GlcNAc
# Method in brief: as §1
# [19] = target: Gal(b1-4)GlcNAc(b1-3)Gal(b1-3)GlcNAc
# Method in brief: as §1
# [20] = target: Gal(b1-4)GlcNAc(b1-3)Gal(b1-4)GlcNAc(b1-2)[Gal(b1-4)GlcNAc(b1-3)Gal(b1-4)GlcNAc(b1-6)]Man(a1-6)[Gal(b1-4)GlcNAc(b1-3)Gal(b1-4)GlcNAc(b1-2)Man(a1-3)]Man(b1-4)GlcNAc(b1-4)[Fuc(a1-6)]GlcNAc
# Method in brief: as §1
# Gal6S(b1-4)Glc = target: Gal6S(b1-4)Glc
# Method in brief: as §1
# [21] = target: GalNAc(a1-3)GalNAc(b1-3)Gal(a1-4)Gal(b1-4)Glc
# Method in brief: as §1
# [22] = target: GalNAc(b1-3)Gal(a1-4)Gal(b1-4)GlcNAc
# Method in brief: as §1
# [23] = target: GalNAc(b1-3)Gal(a1-6)Gal(b1-4)Glc
# Method in brief: as §1
binder,measurement,setting,value
B1,glycan array binding signal (z-score),Fuc(a1-2)Gal(b1-3)GlcNAc,0.123
same,glycan array binding signal (z-score),[1],0.203
same,glycan array binding signal (z-score),[2],-0.731
same,glycan array binding signal (z-score),[3],-0.381
same,glycan array binding signal (z-score),[4],-0.458
same,glycan array binding signal (z-score),[5],-0.951
same,glycan array binding signal (z-score),[6],3.33
same,glycan array binding signal (z-score),Fuc(a1-2)[Gal(a1-3)]Gal,2.08
same,glycan array binding signal (z-score),[7],-0.079
same,glycan array binding signal (z-score),[8],-0.123
same,glycan array binding signal (z-score),[9],-0.313
same,glycan array binding signal (z-score),[10],-0.818
same,glycan array binding signal (z-score),[11],6.03
same,glycan array binding signal (z-score),[12],-0.561
same,glycan array binding signal (z-score),Gal(a1-3)Gal(b1-4)Glc,-0.538
same,glycan array binding signal (z-score),Gal(a1-3)GalNAc,2.52
same,glycan array binding signal (z-score),[13],7.13
same,glycan array binding signal (z-score),Gal(a1-4)Gal(b1-4)Glc,3.6
same,glycan array binding signal (z-score),[14],-0.481
same,glycan array binding signal (z-score),Gal(b1-3)GlcNAc,-0.484
same,glycan array binding signal (z-score),[15],-0.685
same,glycan array binding signal (z-score),[16],-0.378
same,glycan array binding signal (z-score),[17],-0.419
same,glycan array binding signal (z-score),[18],-0.121
same,glycan array binding signal (z-score),[19],-0.443
same,glycan array binding signal (z-score),[20],-0.519
same,glycan array binding signal (z-score),Gal6S(b1-4)Glc,-0.234
same,glycan array binding signal (z-score),[21],-0.476
same,glycan array binding signal (z-score),[22],3.41
same,glycan array binding signal (z-score),[23],-0.353
